Rows were chosen to be rich in hits. Some 5.2% of all compounds tested hit in one or more screens of this group.
GRIN3A LBD mod: modulates the human NR3A ligand-binding domain; NR3A LBD differential scanning fluorimetry, Tm shift; 0% = protein alone, 100% = glycine-bound protein; AID 1259313; 340,000 compounds, 2.5% hits; Tm shift relative to glycine control, % at 25 µM;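 active = melting temperature shift of at least 10% of the positive control shift, at one fixed dose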
SMARCA2 activ: SMARCA2 function activation, primary screen; MG213 cells, MMTV-luciferase reporter, dexamethasone, overnight; activation, % at 9.1 µM; 370,000 compounds, 1% hits; in the data active = activation above about 7.8%
Vif imaging: HIV Vif inhibition. inhibition, % at 7.49 µM. AID 602346. HEK293T cells, Vif self-association by quenched fluorescence, imaging, 24 h. 340,000 compounds, 0.35% hits; in the data active = inhibition above about 50%, passing the limit was not always enough; inconclusive = no clear call, values can overlap the other calls; inactive = below about 31%
esBAF inh: SWI/SNF esBAF complex inhibition; mouse ES cells, Bmi1-luciferase knock-in reporter, 24 h; 100% = twice the neutral-well signal; reporter increase, % at 12.5 µM; 350,000 compounds, 2% hits; in the data active = activation above about 40%; inconclusive = no clear call, values can overlap the other calls;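 also: a rise in the Bmi1 reporter signal indicates esBAF inhibition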
NadD block: blocks S. aureus nicotinate mononucleotide adenylyltransferase; purified NadD enzyme, colorimetric absorbance read-out; inhibition, % at 20 µM; 360,000 compounds, 0.78% hits; in the data active = inhibition above about 26%
SKN-1 inh: blocks SKN-1 activity in C. elegans | C. elegans VP596 Pgst-4::GFP/RFP ratio, acrylamide-induced, 24 h | inhibition, % at 21.8 µM | 360,000 compounds, 0.49% hits | AID 624304;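 active = interference check ratio from 0.5 to 1.5 plus GFP to RFP signal ratio inhibition reaching or exceeding a fixed threshold, cut at about 30% in these data, passing the limit was not always enough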
Hits are given with their value; . = inactive; ? = inconclusive; / = not tested or not shown.

SMILES	GRIN3A LBD mod	SMARCA2 activ	Vif imaging	esBAF inh	NadD block	SKN-1 inh
COc1ccc(C(=O)Nc2ccc(Cl)c(Cl)c2)c(OC)n1	.	.	.	66	.	.
Cc1ccc(-c2nn(-c3ccccc3)cc2CO)o1	.	.	.	46.2	.	.
Cc1noc(C)c1NC(=O)N(C)C[C@H]1OCCCC[C@H](C)Oc2ccc(NC(=O)Nc3cccc4ccccc34)cc2C(=O)N([C@H](C)CO)C[C@@H]1C	/	/	/	.	/	/
Nc1c(C(=O)NCC2CCCO2)sc2nc3c(c(-c4ccco4)c12)CC/C3=C\c1ccco1 (stereo not given)	.	.	.	.	93	.
COc1ccc(C)cc1NCc1cc(=O)oc2cc(-c3ccccc3)c(O)cc12	20	.	.	62	.	.
Oc1ccccc1Nc1nc(-c2ccccc2O)nc2ccccc12	28.4	.	.	.	.	.
COc1ccc(NC(=O)c2cc(-c3ccccc3Cl)no2)cc1	.	.	.	/	.	.
COc1ccc(-c2nc3c4ccccc4ccn3c2Cc2ccccc2)cc1OC	/	.	/	45	.	.
Cc1ccc(-n2[nH]c(C)c(/C=N/NC(=O)c3ccc(O)cc3O)c2=O)cc1	13.3	/	.	.	.	.
CN(C)S(=O)(=O)c1cccc(NC(=S)NC23CC4CC(CC(C4)C2)C3)c1	10.3	.	.	.	.	.
Cc1ccc2oc(C(=O)Nc3ccc(S(=O)(=O)Nc4onc(C)c4C)cc3)c(C)c2c1	.	.	.	59	.	.
Cc1cc(C(=O)Nc2ccc3c(c2)OCO3)no1	.	.	.	?	.	.
CC(C)NC(=O)N(C)C[C@@H]1Oc2ncc(C#CC3(O)CCCC3)cc2C(=O)N([C@H](C)CO)C[C@H]1C	/	/	/	.	/	/
Cc1ccc(-c2ccc(/C=N\NC(=O)C3C(=O)NCC3c3ccccc3)o2)cc1Cl (stereo not given)	.	.	.	.	.	.
COc1ccc(CN(C)C[C@@H]2OCCCC[C@@H](C)Oc3ccc(NS(C)(=O)=O)cc3C(=O)N([C@H](C)CO)C[C@H]2C)cc1	/	/	/	.	/	/
Cc1cc(C)cc(NC(=S)NCc2ccc3[nH]c4c(c3c2)CCCC4)c1	17	.	.	.	.	.
COc1ccccc1C(=O)C1CCCN(C(=O)c2ccccc2C(C)=O)C1 (stereo not given)	.	.	.	50	.	.
CC(C)C#Cc1cnc2c(c1)C(=O)N([C@@H](C)CO)C[C@@H](C)[C@@H](CN(C)Cc1ccccc1F)O2	/	/	/	.	/	/
CCOC(=O)C(C)Sc1nc(N2CCOCC2)c2c(c1C#N)CC(C)(C)OC2 (stereo not given)	.	.	.	/	.	.
C[C@@H]1CN([C@H](C)CO)C(=O)c2cc(C#CC3CC3)cnc2O[C@@H]1CN(C)C(=O)Nc1ccccc1	/	/	/	.	/	/
COc1ccc(S(=O)(=O)N[C@H]2CC[C@@H](CC(=O)O)O[C@H]2CO)cc1	/	/	/	.	/	/
O=C(CS(=O)(=O)c1c[nH]c2ccccc12)NC1CCCCC1	.	.	.	.	.	.
C[C@@H]1CN([C@@H](C)CO)C(=O)c2cccc(NS(=O)(=O)c3ccc(Cl)cc3)c2O[C@@H]1CN(C)S(=O)(=O)c1cn(C)cn1	/	/	/	.	/	/
N=c1oc2ccccc2cc1-c1nc(-c2ccccc2)cs1	.	.	.	/	.	58
COc1ccccc1Cc1c(-c2ccc(OC)c(OC)c2)nc2c3ccccc3ccn12	/	.	/	.	.	.
SMILES	GRIN3A LBD mod	SMARCA2 activ	Vif imaging	esBAF inh	NadD block	SKN-1 inh
NC(=O)N/N=C/c1ccc(-c2ccc(S(=O)(=O)Nc3ncccn3)cc2)o1	.	.	.	.	.	.
CCOC(=O)c1nn(-c2ccc(C)cc2)c2nc(Nc3ccccc3)cc(=O)n12	.	.	.	.	.	.
O=C1NC[C@H](Cc2ccccc2)N(C[C@@H]2CCCN2C[C@H](Cc2ccc(O)cc2)N2C[C@H](Cc3ccc(O)cc3)N(CCc3ccccc3)C(=O)C2=O)C1=O	/	.	/	/	.	.
Cc1ccc(/C(N)=N/OC(=O)c2ccc(F)cc2)cc1	.	7.8	.	.	.	.
COc1ccc(C(=O)NCCNc2ccc([N+](=O)[O-])cc2)cc1	14	.	.	/	.	.
O=c1[nH]c(C2CCN(S(=O)(=O)c3ccc(S(=O)(=O)NC4CC4)cc3)CC2)nc2c1nnn2Cc1ccccc1	.	.	.	.	.	.
Cc1cnn(C(=S)NCc2ccc(Cl)cc2)c1	.	.	/	/	/	/
CCOc1cc(NC(=O)c2ccccn2)c(OCC)cc1NC(=O)c1ccc(Cl)cc1	.	.	.	.	.	.
COc1ccc(NC(=O)Nc2ccc3c(c2)[C@@H]2C[C@@H](CC(=O)N4CCc5ccccc5C4)O[C@H](CO)[C@@H]2O3)cc1	/	/	/	.	/	/
CCOC(=O)c1cc(C(=O)NCc2ccc(Cl)cc2Cl)nn1C	.	.	.	/	.	.
NC(=O)c1ncn([C@@H]2O[C@H](CNCc3cccc4c3sc3ccccc34)[C@@H](O)[C@H]2O)n1	.	.	.	.	.	.
NNc1nc2c(Cl)c(Cl)ccc2s1	11	.	.	/	.	.
C=CCn1c(C)nc2ccccc2c1=O	.	.	.	/	.	.
O=C(NCC[C@@H]1CC[C@@H](NS(=O)(=O)Cc2ccccc2)[C@H](CO)O1)C1CC1	/	/	/	.	/	/
CC1(Cc2ccc(Cl)cc2)C(=O)Nc2ccc(-c3cccnc3)cc21 (stereo not given)	/	.	.	.	.	39
CCOC(=O)/C(C#N)=C/c1cc(C)n(-c2ccc(C)cc2)c1C	.	.	71	.	.	.
Cc1cccc(NC(=O)c2ccc(NS(=O)(=O)c3c(C)noc3C)cc2)c1	29	.	.	.	.	.
COc1ccc(-c2cc([C@H]3[C@H]4C=CC[C@@H](C)[C@@H]4C(=O)N3Cc3ccccc3)ccc2F)cc1OC	.	.	.	48.2	.	.
c1ccc(Nc2nnc(SCc3cccc4ccccc34)s2)cc1	11	.	.	.	.	.
O=c1[nH]c(CN2CCN(c3ccccc3O)CC2)nc2scc(-c3ccccc3Cl)c12	.	.	/	.	.	.
O=S1(=O)C=C(Oc2ccc3ccccc3c2)c2ccccc21	.	/	.	.	.	37.0
NC(=O)c1ncn([C@@H]2O[C@H](CNCc3cccc(OC4CCCC4)c3)[C@@H](O)[C@H]2O)n1	17	.	.	.	.	.
O=C(CSc1nc(-c2cccs2)cc(C(F)(F)F)n1)Nc1cc(OCC(F)(F)F)cc([N+](=O)[O-])c1	15	.	.	/	.	.
CSc1nsc2nc(=O)c(/C=C3\C=Nc4ccccc43)c(N)n12	22.3	.	.	/	.	.
COc1ccc(CN(C)C[C@H]2Oc3c(NC(=O)c4cnccn4)cccc3C(=O)N([C@@H](C)CO)C[C@@H]2C)cc1	/	/	/	.	/	/
CNC[C@H]1Oc2ccc(NC(=O)Nc3ccc(F)cc3)cc2CC(=O)N([C@H](C)CO)C[C@@H]1C	/	/	/	.	/	/
Cc1ccc(N/C=C(/C#N)c2ccsc2)cc1C	.	.	.	62	.	.

Screening data: PubChem, several laboratories
